Compound activity (PubChem)
Compounds with a hit are over-represented: about 11% of the library has one in this group of screens.
HPGD block: HPGD (human) dehydrogenase inhibition | P15428 | purified HPGD, NADH fluorescence kinetic, PGE2 substrate | Potency, µM, actives largely listed as inhibitors | hit rate 4.3% among 150,000
Target sequence (P15428 whole entry, looked up): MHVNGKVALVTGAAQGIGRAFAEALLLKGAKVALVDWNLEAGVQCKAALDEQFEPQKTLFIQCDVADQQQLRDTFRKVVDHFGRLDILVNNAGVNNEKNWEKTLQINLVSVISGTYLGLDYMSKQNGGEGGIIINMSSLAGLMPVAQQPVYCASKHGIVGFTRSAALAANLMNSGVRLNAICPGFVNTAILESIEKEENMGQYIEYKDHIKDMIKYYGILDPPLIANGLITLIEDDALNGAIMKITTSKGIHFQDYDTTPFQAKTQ
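NADH formation kinetics: reaction with 30 uM PGE2 and 1 mM NAD+ (final), 20 nM enzyme, Tris-HCl pH 8 with Tween 20, after 15 min compound preincubation at room temperature. Fluorescence change, last versus first of five reads.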
ALDH1A1 block: inhibitors of human aldehyde dehydrogenase 1A1; hit rate 7.3% among 220,000; Potency, µM (highest dose often 75.3 µM), most hits filed as inhibitors; Purified ALDH1A1, NADH fluorescence, propionaldehyde substrate; P00352
PNC inhibitor: perinucleolar compartment assembly inhibition; hit rate 3.1% among 140,000; activity change (PNC), negative = inhibition, % at 10 µM; PC3M PTB-GFP, PNC prevalence imaging, 16 h; hits give low values;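 active = readout at or below -70, meaning at least 70% loss of cells showing the perinucleolar compartment, a nuclear body marking cancer cells; inconclusive = readout between -30 and a set limit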
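Compounds are pinned in duplicate onto adhered PC3M cells stably expressing GFP-tagged PTB and incubated 16 h at 37 C. Cells are then fixed, nuclei stained with Hoechst, and PNC-positive cells counted.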
Large screens that a line does not name were inactive; ! = not confirmed by another sample. Unless noted, calls follow the shape of the dose curve; as a rule, active = well fitted inhibition curve with a large enough effect (not every such curve was filed as active); inconclusive = small, poorly fitted or top-dose-only effect, or another doubt; inactive = no such curve, though single readings can be large or run the other way.

Cc1ccc(OCCCC(=O)NCc2ccco2)c(C)c1	none (no result: HPGD block, PNC inhibitor)
O=C(CSc1ccc(-c2ccccc2)nn1)N1CCOCC1	ALDH1A1 block 28.2µM
CC(CN1CCCCC1)C(=O)NN (configuration not stated)	none (no result: HPGD block, PNC inhibitor)
COC(=O)c1ccc(Cl)c(NC(=O)CN(c2ccccc2)S(=O)(=O)c2ccc(OC)cc2)c1	PNC inhibitor inconclusive (no result: HPGD block)
COc1cccc(C(=O)C2CCCN(Cc3cccc(-n4nc(C)cc4C)c3)C2)c1 (configuration not stated)	none (no result: HPGD block, PNC inhibitor)
O=C(COc1nncc2ccccc12)NCC(F)(F)F	none (no result: HPGD block, PNC inhibitor)
O=C(CSc1ncccn1)NN=C1CCCCCCC1	none
O=C1[C@H]2[C@H]3C=C[C@@H](C4[C@H]3[C@@H]3C(=O)N(CN5CCSCC5)C(=O)[C@H]43)[C@H]2C(=O)N1CN1CCSCC1 (some centres not stated)	none (no result: PNC inhibitor)
CSc1ncnc2c1ncn2CC(=O)[C@H]1CC[C@H]2[C@H]3CCC4=CC(=O)CC[C@@]4(C)[C@@H]3CC[C@@]12C	ALDH1A1 block inconclusive (no result: PNC inhibitor)
CC(=O)N1CC[C@@H]2CC(=O)CC[C@@H]21	none (no result: PNC inhibitor)
O=C(C1CCN(S(=O)(=O)N2CCC3(CC2)OCCO3)CC1)N1CCCCC1	HPGD block 16µM
c1cc(CSc2ncnc3nc[nH]c23)ccn1	none (no result: PNC inhibitor)
O=C(Nn1cnc2ccccc2c1=O)c1ccccc1[N+](=O)[O-]	none (no result: HPGD block, PNC inhibitor)
Cc1ccc(NCCC(=O)c2ccc(Cl)cc2)cc1C	ALDH1A1 block 2.8µM
COc1ccc(C(NC=O)c2cc(OC)c(OC)cc2Br)cc1OC (configuration not stated)	none
O=C(NNS(=O)(=O)c1ccc(F)cc1)c1sccc1-n1cccc1	none (no result: HPGD block, PNC inhibitor)
CCCNC(=O)c1cc(-c2ccc(OC)cc2)n(CCCOC)c1C	HPGD block 8.9µM, ALDH1A1 block inconclusive, PNC inhibitor inconclusive
COc1ccc2cnnc(SCC(=O)Nc3ccc(C(=O)O)cc3)c2c1OC	HPGD block inconclusive, ALDH1A1 block inconclusive
COc1ccccc1/C=N/NC(=O)c1ccccc1Cl	none (no result: HPGD block, PNC inhibitor)
Cc1ccc(C2/C(=C(\O)c3cnn(-c4ccccc4)c3C)C(=O)C(=O)N2CCN(C)C)o1 (configuration not stated)	none
C/C(=N\Nc1ccc(S(=O)(=O)Nc2ccccc2)cc1[N+](=O)[O-])c1ccncc1	none (no result: HPGD block, PNC inhibitor)
CC(=O)Nc1ccc(C(=O)Cn2nnc3ccccc3c2=O)cc1	ALDH1A1 block 8.91µM, PNC inhibitor inconclusive
COc1ccc(NC2=C(c3ccc(OC)cc3)C(=O)c3ccccc32)cc1	PNC inhibitor inconclusive
Cc1nn(Cc2ccccc2Cl)c2sc(C(=O)NC(C)(C)C)cc12	none
Fc1ccccc1-n1c(-c2ccc3ccccc3n2)n[nH]c1=S	none (no result: HPGD block, PNC inhibitor)
CCCCCCCCCCCCCCCC[n+]1cccc(C(=O)N(CC)CC)c1	ALDH1A1 block inconclusive, PNC inhibitor inconclusive
O=C(CCS(=O)(=O)Cc1ccc(Cl)cc1)NCCCN1CCOCC1	none
CCNC(=S)N1CCN(Cc2ccccc2)CC1	ALDH1A1 block 16µM (no result: HPGD block, PNC inhibitor)
COc1cc(/C=N/NC(=O)COc2cccc(F)c2)ccc1OS(=O)(=O)c1ccc(C)cc1	ALDH1A1 block 8.9µM
CC[C@H](CO)NCCN[C@H](CC)CO	PNC inhibitor -115
CC1(C)N=C(N)N=C(N)N1c1cccc(OCc2cccc(N)c2)c1	none (no result: PNC inhibitor)
Cc1nn(-c2ccccc2)c(N)c1C(O)(C(F)(F)F)C(F)(F)F	none
Cc1ccc(N(CC(=O)N/N=C/c2cc(C)n(-c3ccccc3C)c2C)S(C)(=O)=O)cc1	ALDH1A1 block 25.1µM, PNC inhibitor inconclusive
Cc1ccc(S(=O)(=O)n2nc(OC(=O)c3cccs3)cc2N)cc1	ALDH1A1 block 2µM
Cc1ccc(C2C=NN(c3ccccc3)C2=O)cc1 (configuration not stated)	none (no result: HPGD block, PNC inhibitor)
CC(=O)c1ccc(NS(=O)(=O)Cc2ccccc2)cc1	HPGD block 25µM
CCOc1ccc(C(=O)C[n+]2ccccc2C)cc1	PNC inhibitor inconclusive
CC(C)C(c1nnnn1C(C)(C)C)N1CCOCC1 (configuration not stated)	ALDH1A1 block inconclusive
Cn1c(Cc2cccs2)nnc1SCC(=O)N1CCCc2ccccc21	PNC inhibitor inconclusive
Cc1nnc(SCC(=O)N2CCOCC2)s1	PNC inhibitor inconclusive
CCOC(=O)N1CCN(C(=O)Nc2sc3nc4n(c(=O)c3c2C)CCC(C)CC4)CC1 (configuration not stated)	ALDH1A1 block 12.6µM
CCOc1ccc(C(=O)Cc2ccc3oc(C(=O)O)cc3c2)c(O)c1	HPGD block 7.9µM, ALDH1A1 block inconclusive
CC(C)Nc1nnc(SCC(=O)Nc2ccc3c(c2)C(=O)c2ccccc2C3=O)s1	ALDH1A1 block 7.94µM, PNC inhibitor inconclusive
CCOC(=O)c1c(C)[nH]c(C2=NNC(=Nc3ccc(OCC)cc3)SC2)c1C	ALDH1A1 block inconclusive
O=C(NCc1ccco1)c1csc2c1CCCCC2	HPGD block 6.3µM, ALDH1A1 block inconclusive
COc1cc(OC)cc(-c2n[nH]c(=S)n2-c2ccc3c(c2)OCCO3)c1	none (no result: HPGD block, PNC inhibitor)
C=CCN1c2ccccc2[C@]23C[C@@H](C(=O)OC)N(S(=O)(=O)c4ccc(C)cc4)C2=NC(C(=O)OC)=C(C(=O)OC)[C@H]13	none (no result: PNC inhibitor)
CC(=O)OCOC(=O)CN(CC(=O)OCOC(C)=O)c1ccccc1OCCOc1ccccc1N(CC(=O)OCOC(C)=O)CC(=O)OCOC(C)=O	none (no result: HPGD block, PNC inhibitor)
Cc1nn(-c2ccccc2)c(N)c1N=Nc1ccc(Cl)cc1	PNC inhibitor -92.7
COC12NC(=O)N(C)C1(OC)C(=O)N(C)C(=O)N2C (configuration not stated)	none
COc1ccc(NC(=O)/C(C#N)=C\c2cc(C)n(-c3ccc(Oc4ccc([N+](=O)[O-])cn4)cc3)c2C)cc1	HPGD block 28µM
CC1CCC2C(=O)N3CCCC3C(=O)N2C1c1ccc(Br)cc1 (configuration not stated)	none (no result: HPGD block, PNC inhibitor)
Cc1ccc2c(c1)NCC(C(=O)NC1CCCCC1)O2 (configuration not stated)	HPGD block 13µM, PNC inhibitor inconclusive
NCCNS(=O)(=O)c1cccc2c(Cl)cccc12	none (no result: PNC inhibitor)
O=c1/c(=C\c2ccc3c(c2)OCO3)sc2n1CCCN=2	ALDH1A1 block inconclusive
C=CCn1c(=O)/c(=C/c2ccc(O)cc2)s/c1=C(/C#N)c1nnc2n1CCCCC2	ALDH1A1 block inconclusive
C=CCC(C)(O)c1ccsc1 (configuration not stated)	none (no result: PNC inhibitor)
COC(=O)[C@@]1(C)C[C@@H]1[C@@H](NC(=O)[C@@]1(C)C[C@@H]1[C@@H](NC(=O)[C@@]1(C)C[C@@H]1[C@@H](NC(=O)[C@@]1(C)C[C@@H]1[C@@H](NC(=O)OCc1ccccc1)c1ccccc1)c1ccccc1)c1ccccc1)c1ccccc1	none (no result: PNC inhibitor)
CC(=O)N1CCC(=NNC(=O)c2cccs2)CC1	PNC inhibitor -109
COc1ccccc1NC(=O)c1ccc(NC(=O)CN(C)Cc2ccccc2F)cc1	none (no result: HPGD block, PNC inhibitor)
COc1ccccc1/C=C/C=N/n1c(-c2ccc(Cl)cc2)n[nH]c1=S	ALDH1A1 block 11µM (no result: HPGD block, PNC inhibitor)
CC/C=C\C/C=C\C/C=C\CCCCCCCCCCCC(=O)O	ALDH1A1 block 22.4µM! (no result: PNC inhibitor)
Cc1ccc(N/N=C(\C#N)C(N)=S)c(C)c1	HPGD block 14.1µM, ALDH1A1 block inconclusive
CCOc1cc(/C=C(\C#N)C(=O)NCC2CCCO2)ccc1OCC(N)=O (configuration not stated)	none (no result: HPGD block, PNC inhibitor)
COc1ccc(NC(=O)CCn2cccc2)cc1	none
CNc1nc(-c2ccc(N(C)C)cc2)nc2ccccc12	HPGD block inconclusive (no result: PNC inhibitor)
COc1ccc(Cn2nnnc2C(c2cccs2)N2CCSCC2)cc1 (configuration not stated)	PNC inhibitor inconclusive
C=CCC(O)(CC=C)C(C)N (configuration not stated)	none (no result: HPGD block, PNC inhibitor)
COc1ccc(C(=O)NCCCN2CCCC2=O)cc1	PNC inhibitor inconclusive
CCCCc1ccc(-c2csc(/C(C#N)=C\c3ccc(C)o3)n2)cc1	none
O=C1CN(C(=O)/C=C/c2ccc(Cl)cc2)c2ccccc2N1	none (no result: HPGD block, PNC inhibitor)
